According to PubChem BioAssay:
Results filed as inconclusive are left out. The source made the active and inactive calls.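 The calls were made as follows, unless noted: active = differentiation response of at least 50%, scaled between solvent and reference control, from cells with both markers; inactive = the rest.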

What was measured:
[1] = yeast TOR pathway RPL19A-GFP modulators, primary screen, cell-based, S. cerevisiae, multiplex flow cytometry (AID 1862; in the data active = percent of DMSO control GFP below about 86%;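 also: lower values mimic rapamycin by blocking the RPL19A rise seen in DMSO cells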); settings: S. cerevisiae RPL19A-GFP strain, flow cytometry fluorescence, 3 h; at 10 µM; stronger effect = lower value
[2] = modulators of MEP2-GFP levels in yeast, primary screen, S. cerevisiae, multiplex flow cytometry (AID 1867;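 active = GFP response, as percent of the DMSO control, above the screen-wide mean plus 3 SD, about 139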;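 also: median GFP channel fluorescence of barcode-gated MEP2-GFP cells measured by flow cytometry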); settings: S. cerevisiae MEP2-GFP strain, 3 h, at 10 µM, stronger effect = higher value, 100% means same as DMSO wells
[3] = modulators of CIT2-GFP expression in yeast, primary screen, S. cerevisiae, GFP fusion, multiplex flow cytometry (AID 1870;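 active = percent response above a set limit, the screen-wide mean plus 3 SD, cut at about 130% in these data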;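 also: barcoded CIT2-GFP strain pooled with four other GFP strains with rapamycin as positive control; median GFP fluorescence per well over plate mean of DMSO wells so 100% = DMSO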); settings: 3 h, at 10 µM, stronger effect = higher value
[4] = modulators of LAP4-GFP expression in yeast, primary screen, S. cerevisiae, multiplex flow cytometry (AID 1873;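 active = GFP signal, as percent of the solvent control, above the screen mean plus 3 SD, about 149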); settings: 3 h, at 10 µM, stronger effect = higher value
[5] = modulators of AGP1-GFP expression in yeast TOR pathway, primary screen, cell-based, multiplex flow cytometry, S. cerevisiae (AID 1887;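 active = GFP signal above the screen-wide mean plus 3 SD, that is over about 124.5% of the solvent control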;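 also: AGP1-GFP fusion strain of S. cerevisiae within a five-strain barcoded multiplex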); settings: 3 h, at 10 µM, stronger effect = higher value
[6] = inhibitors of CD8+ T cell-vesicle binding, pilot screen, LFA-1/ICAM-1 modulator project, MLPCN validation set, flow cytometry (AID 2523;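 active = response below a set limit, under 55% cells CD8-positive and vesicle-bound, and CD8 cells' 90th-percentile brightness under 279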;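 as to vesicle binding response: mean PE anti-B7-1 fluorescence of CD8+ cells relative to row control; 100% = QL9-loaded vesicles with DMSO vehicle in the same plate row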); settings: 2C mouse CD8+ T cells, at 7 µM, stronger effect = lower value; double positive events: measured here: CD8+/vesicle+ event percentage
[7] = target: Integrin beta-1 (Homo sapiens) + Integrin alpha-4 (Homo sapiens) (UniProt P13612+P05556); assay: inhibition of HUTS-21 binding to VLA-4, pilot screen, VLA-4 allosteric modulator project, U937 cells, HUTS-21 mAb, flow cytometry, validation set (AID 2674;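 active = inhibition above 50%, about 3 SD of the validation set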;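 also: antibody binding induced by the VLA-4 ligand LDV present at three times its Kd; 0% = LDV ligand with antibody and no compound and 100% = antibody without LDV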); settings: HUTS-21 LIBS mAb binding, at 6.7 µM, stronger effect = higher value, binding induced by LDV ligand
[8] = superoxide lowering in aged yeast cells, pilot screen, validation compound set (AID 2706;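 active = superoxide response below 65% of plate, a cut near 3 SD across the whole screen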;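 also: yeast exposed to compound for one week at 30 degrees C before staining; 100% = mean of all compound wells on the same plate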); settings: S. cerevisiae aging, superoxide DHE fluorescence; at 10 µM; stronger effect = lower value
[9] = target: Beta-adrenergic receptor kinase 1 (Homo sapiens) (UniProt P25098); assay: GRK2 binders displacing RNA aptamer, biochemical, validation, human GRK2, bead flow cytometry (AID 488806;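 active = aptamer binding inhibition above 30%, about 3 SD of noise from non-fluorescent compounds; inactive = inhibition at or below 30%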); settings: bead-bound GRK2, FAM-aptamer displacement, at 10 µM, stronger effect = higher value
[10] = target: Beta-2 adrenergic receptor (Homo sapiens) (UniProt P07550); assay: beta2AR agonists driving receptor internalization, pilot screen, cell-based, FAP fluorogen, flow cytometry, validation set (AID 504459;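 active = percent response above 42, roughly 3 SD of non-fluorescent test compounds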;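 also: agonist-driven loss of surface beta2AR via internalization measured by FAP dye flow cytometry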); settings: Am2.2-beta2AR cells, FAP surface receptor flow cytometry; at 10 µM; stronger effect = higher value
[11] = target: AP-2 complex subunit beta (Homo sapiens) (UniProt P63010); assay: inhibitors of arrestin peptide binding to AP2, pilot screen, biochemical, validation set, GST-AP2 beads, flow cytometry (AID 504541;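 active = inhibition above 54%, about 3 SD of non-fluorescent compounds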;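 also: AP2 carries R879A mutation and is captured from E. coli lysate; bead-bound FITC arrestin peptide fluorescence measuring arrestin peptide binding to AP2; 0% = DMSO wells and 100% = excess unlabeled arrestin peptide control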); settings: FITC arrestin peptide, at 10 µM, stronger effect = higher value, AP2 beta2 appendage fragment, R879A mutant
[12] = yeast V-ATPase proton transport modulators, S. cerevisiae, pHLuorin, HTS validation (AID 504600; in the data active = response above about 15%;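 also: plate controls were DMSO for no effect and reference compound for full effect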); settings: S. cerevisiae pHLuorin cytosolic pH, at 10 µM, stronger effect = higher value
[13] = system: anti-desmoglein-3 scFv antibody binding to human DSG3; assay: inhibitors of anti-DSG3 scFv binding to DSG3, pilot screen, biochemical, validation compound set, bead-based, flow cytometry (AID 588368;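 active = binding below the plate cutoff, the plate median minus 3 SD, with a reading above zero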;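 also: signal is the median channel fluorescence of bead-bound GFP antibody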); settings: Protein G beads, DSG3-Fc, scFv-GFP binding, at 10 µM, stronger effect = lower value
[14] = inhibitors of fungal efflux pumps CDR1, CDR2, MDR1, pilot screen, validation compound set, multiplex, phenotypic (AID 588506;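 active = efflux inhibition above 0.42, the validation set average plus 4 SD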;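 also: Nile Red retained in cells so higher fluorescence means more efflux inhibition; 0 = negative control wells and 1 = enniatin B 25 µM full block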); settings: S. cerevisiae pump-expressing triplex, Nile Red efflux flow cytometry; at 10 µM; stronger effect = higher value; the pumps come from Candida albicans
[15] = target: ATP-binding cassette sub-family B member 6 (Homo sapiens) (UniProt Q9NP58); assay: ABCB6 transporter inhibitors, pilot screen, K562-ABCB6 cells, flow cytometry, validation set (AID 588550;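 active = inhibition above the screen-wide mean plus 3 SD, about 51%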;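 also: 0% = DMSO wells and 100% = benzethonium chloride 70 µM positive control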); settings: K562-ABCB6 porphyrin accumulation, 1 h, at 10 µM, stronger effect = higher value
[16] = promoters of myeloid differentiation in arrested cells, primary screen, cell-based, GFP/MAC1 double positive, flow cytometry, validation set (AID 588685); settings: ER-HoxA9 marrow cells, stronger effect = higher value, normalized: vehicle 0, fulvestrant 100;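 also: compound exposure lasts four days before antibody staining and flow analysis; 0% = DMSO wells and 100% = 5 µM fulvestrant positive control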

Sequence of AP-2 complex subunit beta (Homo sapiens) (P63010 whole entry, looked up, the tested form may be a part, one chain of several): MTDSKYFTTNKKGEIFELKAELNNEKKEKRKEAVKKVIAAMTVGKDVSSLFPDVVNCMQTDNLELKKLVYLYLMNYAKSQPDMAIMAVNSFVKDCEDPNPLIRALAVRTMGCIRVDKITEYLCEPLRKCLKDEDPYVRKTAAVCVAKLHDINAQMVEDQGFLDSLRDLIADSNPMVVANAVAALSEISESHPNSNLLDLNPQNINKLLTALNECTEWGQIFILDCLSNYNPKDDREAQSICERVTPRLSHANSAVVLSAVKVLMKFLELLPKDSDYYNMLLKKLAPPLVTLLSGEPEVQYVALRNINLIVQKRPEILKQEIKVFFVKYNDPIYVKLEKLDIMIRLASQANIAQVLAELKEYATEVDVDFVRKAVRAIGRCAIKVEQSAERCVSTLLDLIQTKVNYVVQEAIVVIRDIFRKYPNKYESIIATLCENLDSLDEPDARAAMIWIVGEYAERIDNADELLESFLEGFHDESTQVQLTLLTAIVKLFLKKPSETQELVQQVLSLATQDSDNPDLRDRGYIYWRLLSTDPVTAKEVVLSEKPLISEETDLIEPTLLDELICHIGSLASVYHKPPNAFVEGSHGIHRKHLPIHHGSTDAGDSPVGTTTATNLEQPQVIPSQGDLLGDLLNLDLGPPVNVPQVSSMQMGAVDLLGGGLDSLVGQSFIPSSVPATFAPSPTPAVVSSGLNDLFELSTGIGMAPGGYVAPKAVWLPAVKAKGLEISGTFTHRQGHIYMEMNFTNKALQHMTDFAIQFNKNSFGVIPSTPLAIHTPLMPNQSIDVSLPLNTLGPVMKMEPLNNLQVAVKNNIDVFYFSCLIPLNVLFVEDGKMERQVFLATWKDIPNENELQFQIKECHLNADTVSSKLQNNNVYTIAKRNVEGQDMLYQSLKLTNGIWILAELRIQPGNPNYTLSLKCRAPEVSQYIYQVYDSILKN
Sequence of Beta-2 adrenergic receptor (Homo sapiens) (P07550 whole entry, looked up): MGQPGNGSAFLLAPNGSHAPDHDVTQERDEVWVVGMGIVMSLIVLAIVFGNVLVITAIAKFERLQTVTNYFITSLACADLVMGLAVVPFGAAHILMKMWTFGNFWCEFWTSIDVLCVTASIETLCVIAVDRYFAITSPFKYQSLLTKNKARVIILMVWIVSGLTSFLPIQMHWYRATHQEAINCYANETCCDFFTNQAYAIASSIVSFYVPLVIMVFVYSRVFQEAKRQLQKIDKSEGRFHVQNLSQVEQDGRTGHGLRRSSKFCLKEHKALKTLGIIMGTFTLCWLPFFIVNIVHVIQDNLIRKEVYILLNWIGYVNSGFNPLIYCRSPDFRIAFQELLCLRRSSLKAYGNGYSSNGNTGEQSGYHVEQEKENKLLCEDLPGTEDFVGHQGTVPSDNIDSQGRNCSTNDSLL
Sequence of Integrin beta-1 (Homo sapiens) + Integrin alpha-4 (Homo sapiens) (P05556 whole entry, looked up): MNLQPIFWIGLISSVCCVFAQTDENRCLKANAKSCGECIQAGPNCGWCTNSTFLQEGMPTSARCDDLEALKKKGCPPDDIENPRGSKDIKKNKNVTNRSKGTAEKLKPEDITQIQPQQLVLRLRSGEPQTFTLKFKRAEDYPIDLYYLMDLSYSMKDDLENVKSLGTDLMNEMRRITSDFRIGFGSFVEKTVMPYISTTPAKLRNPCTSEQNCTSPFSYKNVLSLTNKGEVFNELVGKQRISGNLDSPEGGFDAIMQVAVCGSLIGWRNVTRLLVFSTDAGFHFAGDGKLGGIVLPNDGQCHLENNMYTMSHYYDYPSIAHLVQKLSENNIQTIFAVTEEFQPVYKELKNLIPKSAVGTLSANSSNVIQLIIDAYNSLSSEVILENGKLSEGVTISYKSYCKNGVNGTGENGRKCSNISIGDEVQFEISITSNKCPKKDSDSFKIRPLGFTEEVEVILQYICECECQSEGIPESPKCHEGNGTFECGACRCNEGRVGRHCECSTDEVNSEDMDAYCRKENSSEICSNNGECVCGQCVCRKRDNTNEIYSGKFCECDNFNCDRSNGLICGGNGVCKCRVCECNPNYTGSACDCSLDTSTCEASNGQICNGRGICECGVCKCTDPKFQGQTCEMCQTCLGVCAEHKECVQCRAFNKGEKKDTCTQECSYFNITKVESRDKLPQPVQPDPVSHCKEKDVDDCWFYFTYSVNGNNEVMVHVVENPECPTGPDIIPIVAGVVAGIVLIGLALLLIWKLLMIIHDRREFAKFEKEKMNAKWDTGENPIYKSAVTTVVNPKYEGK
Sequence of Integrin beta-1 (Homo sapiens) + Integrin alpha-4 (Homo sapiens) (P13612 whole entry, looked up): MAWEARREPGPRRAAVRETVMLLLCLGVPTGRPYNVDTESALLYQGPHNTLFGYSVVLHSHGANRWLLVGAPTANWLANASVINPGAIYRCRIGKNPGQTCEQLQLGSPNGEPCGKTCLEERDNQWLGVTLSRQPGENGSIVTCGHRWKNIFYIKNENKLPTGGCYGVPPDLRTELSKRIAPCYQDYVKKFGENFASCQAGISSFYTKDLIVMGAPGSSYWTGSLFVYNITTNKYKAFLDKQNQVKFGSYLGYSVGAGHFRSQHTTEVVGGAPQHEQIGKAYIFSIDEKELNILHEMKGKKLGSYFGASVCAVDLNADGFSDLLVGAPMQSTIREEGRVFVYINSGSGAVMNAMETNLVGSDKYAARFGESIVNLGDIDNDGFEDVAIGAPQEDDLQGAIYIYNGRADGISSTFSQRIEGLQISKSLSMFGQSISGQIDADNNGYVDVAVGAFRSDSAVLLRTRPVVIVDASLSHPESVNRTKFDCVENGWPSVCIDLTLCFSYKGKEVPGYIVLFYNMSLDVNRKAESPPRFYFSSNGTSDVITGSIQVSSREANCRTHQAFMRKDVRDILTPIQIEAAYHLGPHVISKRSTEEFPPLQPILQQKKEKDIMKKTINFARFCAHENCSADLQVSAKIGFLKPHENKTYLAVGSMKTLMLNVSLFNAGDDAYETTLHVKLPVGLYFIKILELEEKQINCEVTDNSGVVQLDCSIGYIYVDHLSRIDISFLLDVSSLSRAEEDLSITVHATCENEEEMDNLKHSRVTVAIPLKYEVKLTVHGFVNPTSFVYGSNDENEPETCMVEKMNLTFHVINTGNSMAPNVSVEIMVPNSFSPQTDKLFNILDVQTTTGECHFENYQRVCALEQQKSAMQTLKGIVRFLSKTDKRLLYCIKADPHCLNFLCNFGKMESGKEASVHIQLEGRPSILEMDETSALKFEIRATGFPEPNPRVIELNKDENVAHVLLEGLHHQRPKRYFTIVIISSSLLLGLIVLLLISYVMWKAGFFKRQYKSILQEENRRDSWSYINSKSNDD
Sequence of Beta-adrenergic receptor kinase 1 (Homo sapiens) (P25098 whole entry, looked up): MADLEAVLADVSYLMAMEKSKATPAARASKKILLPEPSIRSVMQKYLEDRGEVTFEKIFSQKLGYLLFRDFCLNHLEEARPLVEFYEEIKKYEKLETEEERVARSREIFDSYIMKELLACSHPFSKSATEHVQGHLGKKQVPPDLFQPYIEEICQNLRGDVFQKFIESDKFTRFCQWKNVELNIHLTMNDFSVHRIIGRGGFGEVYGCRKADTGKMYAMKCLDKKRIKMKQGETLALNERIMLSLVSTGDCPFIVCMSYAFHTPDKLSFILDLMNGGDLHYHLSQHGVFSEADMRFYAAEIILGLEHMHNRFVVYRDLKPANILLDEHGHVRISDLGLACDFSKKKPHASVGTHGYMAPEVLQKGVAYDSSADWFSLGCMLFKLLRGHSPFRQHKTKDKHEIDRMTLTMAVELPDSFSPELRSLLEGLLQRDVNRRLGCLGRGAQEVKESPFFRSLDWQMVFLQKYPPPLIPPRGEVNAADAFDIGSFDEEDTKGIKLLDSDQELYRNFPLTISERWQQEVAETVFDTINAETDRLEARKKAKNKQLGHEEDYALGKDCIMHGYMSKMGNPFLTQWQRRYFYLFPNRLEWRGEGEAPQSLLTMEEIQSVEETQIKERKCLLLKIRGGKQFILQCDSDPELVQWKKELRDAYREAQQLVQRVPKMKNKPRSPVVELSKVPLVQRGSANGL
Sequence of ATP-binding cassette sub-family B member 6 (Homo sapiens) (Q9NP58 whole entry, looked up): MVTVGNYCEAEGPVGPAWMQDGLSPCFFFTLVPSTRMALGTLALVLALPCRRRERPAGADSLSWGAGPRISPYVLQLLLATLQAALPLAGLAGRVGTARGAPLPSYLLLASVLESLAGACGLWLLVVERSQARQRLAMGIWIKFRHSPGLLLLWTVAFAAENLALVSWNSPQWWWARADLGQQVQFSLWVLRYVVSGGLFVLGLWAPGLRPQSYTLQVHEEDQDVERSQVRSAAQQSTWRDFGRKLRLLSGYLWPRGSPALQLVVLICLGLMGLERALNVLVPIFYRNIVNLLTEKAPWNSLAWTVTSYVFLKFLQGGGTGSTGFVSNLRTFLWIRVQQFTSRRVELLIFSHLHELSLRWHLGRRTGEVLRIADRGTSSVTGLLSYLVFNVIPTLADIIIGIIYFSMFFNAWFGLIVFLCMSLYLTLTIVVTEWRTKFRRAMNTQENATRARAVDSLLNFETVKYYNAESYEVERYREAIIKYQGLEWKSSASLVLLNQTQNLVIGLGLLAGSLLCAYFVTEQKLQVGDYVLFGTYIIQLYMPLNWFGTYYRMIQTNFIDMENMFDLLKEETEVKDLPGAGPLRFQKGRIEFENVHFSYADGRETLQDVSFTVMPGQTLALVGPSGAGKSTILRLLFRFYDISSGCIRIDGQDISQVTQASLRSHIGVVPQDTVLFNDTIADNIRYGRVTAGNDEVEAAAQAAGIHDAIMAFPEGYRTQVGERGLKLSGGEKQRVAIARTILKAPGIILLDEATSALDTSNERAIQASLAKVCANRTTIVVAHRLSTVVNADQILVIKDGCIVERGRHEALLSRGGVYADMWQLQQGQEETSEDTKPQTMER

Nc1c(C(=O)c2ccccc2)oc2ccccc12
inactive: percent of DMSO control GFP [1] 101% | GFP response vs DMSO [2] 96.2% | percent response of DMSO control [3] 100% | GFP response vs DMSO [4] 93.3% | GFP response, % of DMSO [5] 74.2% | vesicle binding response [6] 198% | inhibition [7] -2.53% | superoxide response (% of plate) [8] 89.5% | aptamer binding inhibition [9] -1% | response [10] -9.17% | inhibition [11] -8.74% | response [12] 1.23% | binding (% of control) [13] 86.9% | efflux inhibition (fraction of control) [14] -0.32 | inhibition [15] -18% | differentiation response [16] 24.7%
66%: double positive events [6]

COc1ccc(CN(CCC(c2ccccc2)c2ccc(OC(C)C)cc2)C(=O)CCl)cc1OC (stereo not drawn)
inactive: percent of DMSO control GFP [1] 101% | GFP response vs DMSO [2] 98.3% | percent response of DMSO control [3] 107% | GFP response vs DMSO [4] 98% | GFP response, % of DMSO [5] 99.7% | vesicle binding response [6] 249% | inhibition [7] -3.57% | superoxide response (% of plate) [8] 94.5% | aptamer binding inhibition [9] 4% | response [10] -6.05% | inhibition [11] -14.7% | response [12] 0.92% | binding (% of control) [13] 93% | efflux inhibition (fraction of control) [14] -0.2 | inhibition [15] 6% | differentiation response [16] 13.9%
65.9%: double positive events [6]

O=C(NCC1CCCO1)c1ccc(OC2CCN(C(=O)C3CC3)CC2)cc1 (stereo not drawn)
inactive: percent of DMSO control GFP [1] 98.2% | GFP response vs DMSO [2] 106% | percent response of DMSO control [3] 97.8% | GFP response vs DMSO [4] 96.6% | GFP response, % of DMSO [5] 99.4% | vesicle binding response [6] 5260% | inhibition [7] -22.2% | superoxide response (% of plate) [8] 94% | aptamer binding inhibition [9] 2% | response [10] -3.28% | inhibition [11] -5.78% | response [12] 0.79% | binding (% of control) [13] 101% | efflux inhibition (fraction of control) [14] -0.01 | inhibition [15] 3% | differentiation response [16] -6.6%
63.1%: double positive events [6]

CCn1c(C)cc2c(c1=O)C(c1ccccc1)C(C(=O)OC)=C(N)O2 (stereo not drawn)
inactive: percent of DMSO control GFP [1] 102% | GFP response vs DMSO [2] 105% | percent response of DMSO control [3] 98.3% | GFP response vs DMSO [4] 108% | GFP response, % of DMSO [5] 111% | vesicle binding response [6] 167% | inhibition [7] 18.5% | superoxide response (% of plate) [8] 108% | aptamer binding inhibition [9] 4% | response [10] -32.4% | inhibition [11] 1.11% | response [12] -16.3% | binding (% of control) [13] 102% | efflux inhibition (fraction of control) [14] 0.04 | inhibition [15] 7% | differentiation response [16] 4.86%
58.8%: double positive events [6]

C/C(=N\NC(=O)c1ccccc1[N+](=O)[O-])c1ccc(Br)s1
inactive: percent of DMSO control GFP [1] 98.4% | GFP response vs DMSO [2] 107% | percent response of DMSO control [3] 107% | GFP response vs DMSO [4] 100% | GFP response, % of DMSO [5] 101% | vesicle binding response [6] 94.2% | inhibition [7] 0.25% | superoxide response (% of plate) [8] 97.9% | aptamer binding inhibition [9] 2% | response [10] -0.6% | inhibition [11] 7.49% | response [12] -4.2% | binding (% of control) [13] 95.7% | efflux inhibition (fraction of control) [14] -0.235 | inhibition [15] -10% | differentiation response [16] -4.57%
57.5%: double positive events [6]

O=C1OC(Nc2ccc3c(c2)OCO3)c2ccccc21 (stereo not drawn)
63.1%: double positive events [6]
inactive: percent of DMSO control GFP [1] 99.4% | GFP response vs DMSO [2] 105% | percent response of DMSO control [3] 93.1% | GFP response vs DMSO [4] 114% | GFP response, % of DMSO [5] 97.3% | vesicle binding response [6] 185% | inhibition [7] -22.2% | superoxide response (% of plate) [8] 99.6% | aptamer binding inhibition [9] 3% | response [10] 10.6% | inhibition [11] -3.85% | response [12] 0.82% | binding (% of control) [13] 100% | efflux inhibition (fraction of control) [14] 0.02 | inhibition [15] -1% | differentiation response [16] 21.8%

COc1ccc(C2C(C#N)=C(N)Oc3cc(C)[nH]c(=O)c32)c(OC)c1OC (stereo not drawn)
inactive: percent of DMSO control GFP [1] 88.2% | GFP response vs DMSO [2] 117% | percent response of DMSO control [3] 92.6% | GFP response vs DMSO [4] 78.1% | GFP response, % of DMSO [5] 97% | vesicle binding response [6] 168% | inhibition [7] 14.2% | superoxide response (% of plate) [8] 97.7% | aptamer binding inhibition [9] 4% | response [10] -4.98% | inhibition [11] -3.85% | response [12] -1.92% | binding (% of control) [13] 109% | efflux inhibition (fraction of control) [14] 0.16 | inhibition [15] 10% | differentiation response [16] 0%
63.8%: double positive events [6]

Cc1ccc2c(c1)C1(C(=O)N2)N2CCCC2C(C(=O)c2ccc3ccccc3c2)C12C(=O)Nc1ccccc12 (stereo not drawn)
60.9%: double positive events [6]
inactive: percent of DMSO control GFP [1] 107% | GFP response vs DMSO [2] 93% | percent response of DMSO control [3] 115% | GFP response vs DMSO [4] 89.4% | GFP response, % of DMSO [5] 101% | vesicle binding response [6] 224% | inhibition [7] -8.75% | superoxide response (% of plate) [8] 94.8% | aptamer binding inhibition [9] 1% | response [10] 3.54% | inhibition [11] -0.28% | response [12] 2.26% | binding (% of control) [13] 97.2% | efflux inhibition (fraction of control) [14] 0.24 | inhibition [15] -11% | differentiation response [16] -0.73%

CCOC(=O)C1C2C=CC3(CN(c4ccc(Cl)c(F)c4)C(=O)C13)O2 (stereo not drawn)
58.3%: double positive events [6]
inactive: percent of DMSO control GFP [1] 100% | GFP response vs DMSO [2] 99.3% | percent response of DMSO control [3] 95.4% | GFP response vs DMSO [4] 96.6% | GFP response, % of DMSO [5] 94.6% | vesicle binding response [6] 171% | inhibition [7] -9.79% | superoxide response (% of plate) [8] 105% | aptamer binding inhibition [9] 1% | response [10] 1.75% | inhibition [11] 36.1% | response [12] -0.79% | binding (% of control) [13] 100% | efflux inhibition (fraction of control) [14] 0.33 | inhibition [15] 2% | differentiation response [16] 12%
